Rows were chosen to be rich in hits. Some 19% of all compounds tested hit in one or more screens of this group.
DT40 TDP1 no CPT: qHTS for Inhibitors of human tyrosyl-DNA phosphodiesterase 1 (TDP1): qHTS in cells in absence of CPT | DT40 Tdp1-/- hTDP1 cells, no CPT, ATP luminescence, 48 h | 420,000 tested, 15% active | Potency, µM (highest dose often 46.2 µM), inactives show at the top dose activity change, negative = growth inhibition, most hits filed as inhibitors | AID 686978, 2013; note: potency is the fitted concentration of half-maximal effect; % is set by controls: 0 for no effect and ±100 for the full control effect; nearly all actives have a fitted effect of over 55% in size
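A cellular qHTS used chicken DT40 cells lacking endogenous Tdp1 but carrying stably transfected human TDP1. Compounds were applied without camptothecin, and cell growth kinetics were judged by ATP-dependent luminescence after ≥48 hr.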
TDP1 block: TDP1 (human) enzyme inhibition; Q9NUW8; recombinant TDP1, AlphaScreen DNA substrate cleavage; Potency, µM (highest dose often 130 µM), for inactives: at the highest dose activity change, negative = inhibition, most hits filed as inhibitors; 350,000 tested, 0.28% active; note: potency is the fitted concentration of half-maximal effect; % is set by controls: 0 for no effect and ±100 for the full control effect; nearly all actives have a fitted effect of over 40% in size
Target sequence (Q9NUW8 whole entry, looked up): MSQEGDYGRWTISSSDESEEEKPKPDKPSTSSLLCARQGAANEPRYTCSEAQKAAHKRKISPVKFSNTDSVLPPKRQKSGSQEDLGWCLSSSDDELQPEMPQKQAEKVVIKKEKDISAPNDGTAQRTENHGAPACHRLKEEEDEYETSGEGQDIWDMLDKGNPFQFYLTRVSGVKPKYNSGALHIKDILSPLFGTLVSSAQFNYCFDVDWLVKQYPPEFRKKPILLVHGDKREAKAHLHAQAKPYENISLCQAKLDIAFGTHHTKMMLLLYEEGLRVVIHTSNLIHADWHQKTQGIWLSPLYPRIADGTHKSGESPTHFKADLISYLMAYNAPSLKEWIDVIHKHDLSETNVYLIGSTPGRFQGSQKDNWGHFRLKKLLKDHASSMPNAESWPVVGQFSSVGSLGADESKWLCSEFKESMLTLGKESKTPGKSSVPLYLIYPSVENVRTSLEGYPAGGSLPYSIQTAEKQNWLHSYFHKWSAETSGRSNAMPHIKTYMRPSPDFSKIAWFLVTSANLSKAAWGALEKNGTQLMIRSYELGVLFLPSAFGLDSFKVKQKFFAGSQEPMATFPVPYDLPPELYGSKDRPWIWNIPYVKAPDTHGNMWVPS
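Compounds were preincubated with Tdp1 (1 nM final) for 15 min at room temperature before substrate (15 nM final) started a 5 min reaction; beads (10 ug/ml final) were then added for 10 min before AlphaScreen detection.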
IL-1B inflam inh: inhibitors of inflammasome signaling (IL-1 beta secretion); THP-1 LPS/ATP IL-1B secretion, AlphaLISA, 16 h; stronger effect = lower value; 360,000 tested, 4.7% active; activity change, % at 57.5 µM; AID 743279; in the data active = activity change below about -50%; inconclusive = mostly about -30% to -49%; note: % is set by controls: 0 for no effect and ±100 for the full control effect
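THP-1 cells pretreated 1 hr with compounds (up to 57.5 uM final), then stimulated with LPS (250 ng/mL final) plus ATP (1.25 mM final); secreted IL-1B measured by AlphaLISA after 16 hr, decreased signal indicating inhibition.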
HepG2 viability: kills HepG2 cells in TGF-b inhibitor counter-screen; HepG2 CAGA-GFP viability, ATP luminescence, 18 h; Potency, µM (series often up to 46.1 µM), inactives show top-dose activity change, negative = cytotoxicity, actives largely listed as cytotoxic; 410,000 tested, 0.76% active; note: potency is the fitted concentration of half-maximal effect
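HepG2 CAGA-GFP cells (1000/well, DMEM with 1% FBS) received compound, then TGF-beta at 500 pg/mL final, and were incubated 18 hours at 37 degrees C. Viability was read by CellTiter-Glo luminescence. Media-only wells were set as complete cell-killing and DMSO as no toxicity.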
TDP1 cell CPT: growth inhibition of DT40 Tdp1-/-;hTDP1 cells with camptothecin (screen for TDP1 inhibitors); chicken DT40 Tdp1-/-;hTDP1 cells + 20 nM CPT, ATP luminescence, 48 h; 420,000 tested, 12% active; Potency, µM (series often up to 46.2 µM), for inactives: at the top dose activity change, negative = growth inhibition, actives largely listed as inhibitors; note: potency is the fitted concentration of half-maximal effect; % is set by controls: 0 for no effect and ±100 for the full control effect; nearly all actives have a fitted effect of over 55% in size
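Cell growth measured by CellTiter-Glo luminescence after a minimum 48 h, 37 C compound exposure with 20 nM CPT in Tdp1-knockout DT40 cells stably expressing hTDP1, seeded 400/well; qHTS titration format.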
TGFb SMAD3 inh: inhibitors of TGF-b signaling; Potency, µM (titrated, usually from 46.1 µM), for inactives: top-dose activity, negative = inhibition, usual class: inhibitors; 410,000 tested, 1.2% active; HepG2 CAGA-GFP TGF-b/SMAD3 reporter, GFP fluorescence, 18 h; TGF-beta stimulated, 500 pg/mL final; note: potency is the fitted concentration of half-maximal effect; % is set by controls: 0 for no effect and ±100 for the full control effect; nearly all actives have a fitted effect of over 65% in size
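GFP signal (ex488/em500-530) from TGF-beta-stimulated HEPG2 CAGA-GFP cells, 500 pg/mL final, 18 h at 37 degrees C in DMEM plus 1% FBS, normalized to unstimulated and DMSO-stimulated controls.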
The depositor's hits bear a star; [ ] = dose if it differs, or a comment. Unless noted, calls come from the whole dose curve; as a rule, active = well fitted curve in the direction sought with a large enough effect; inconclusive = small, poorly fitted or top-dose-only effect, or another doubt; inactive = no such curve, though single readings can be large; an effect the other way counts as inactive or inconclusive.

Screening N#C/C(=C/c1ccc(O)c([N+](=O)[O-])c1)C(=O)Nc1ccccc1 returned DT40 TDP1 no CPT 6.5µM*, TDP1 block 0%, IL-1B inflam inh -2, HepG2 viability -24%, TDP1 cell CPT 4.1µM* and TGFb SMAD3 inh -6%.
Screening COc1ccc(C(CNC(=O)c2cccc(S(=O)(=O)Nc3ccc(F)cc3)c2)N2CCOCC2)cc1 (centres undefined) returned DT40 TDP1 no CPT -21%, IL-1B inflam inh 13, HepG2 viability -13%, TDP1 cell CPT inconclusive and TGFb SMAD3 inh 2%.
COC(=O)N1C(=O)[C@](c2ccc(Cl)cc2)(C(C)C)N1C(=O)OC was read as DT40 TDP1 no CPT 23µM*, HepG2 viability 16µM*, TDP1 cell CPT 13µM* and TGFb SMAD3 inh inconclusive.
`Cc1ccccc1N1CCN(C2CCCN(C(=O)CCc3c(C)noc3C)C2)CC1` (centres undefined) gave DT40 TDP1 no CPT 23µM*, TDP1 block 1%, IL-1B inflam inh -3, HepG2 viability -23%, TDP1 cell CPT inconclusive and TGFb SMAD3 inh 0%.
For CC(C)n1c(=N)c(C(=O)NCCc2ccccc2)cc2c(=O)n3ccccc3nc21 the results were DT40 TDP1 no CPT inconclusive, TDP1 block 2%, IL-1B inflam inh -52*, HepG2 viability -33%, TDP1 cell CPT -25% and TGFb SMAD3 inh -9%.
Screening COc1cc2c(cc1OC)-c1n[nH]c(=S)n1C(C)(C)C2 returned DT40 TDP1 no CPT 0%, TDP1 block 1%, IL-1B inflam inh -2, HepG2 viability 0%, TDP1 cell CPT 7% and TGFb SMAD3 inh 0%.
CCOc1ccc(NS(=O)(=O)c2ccc(NC(=S)NC(=O)C(C)C)cc2)cc1 was read as DT40 TDP1 no CPT inconclusive, TDP1 block 7%, IL-1B inflam inh 12, HepG2 viability -1%, TDP1 cell CPT 21µM* and TGFb SMAD3 inh -17%.
Screening COC(=O)C1CCN(C(=O)/C=C/c2ccc3c(c2)OCO3)CC1 returned DT40 TDP1 no CPT 16µM*, IL-1B inflam inh 23, HepG2 viability -19%, TDP1 cell CPT inconclusive and TGFb SMAD3 inh -15%.
Screening O=C(Nc1ccncc1)c1cccc(S(=O)(=O)N2CCN(c3ccc(F)cc3)CC2)c1 returned DT40 TDP1 no CPT 21µM*, TDP1 block 7%, IL-1B inflam inh inconclusive, HepG2 viability -22%, TDP1 cell CPT 21µM* and TGFb SMAD3 inh 0%.
CC1CCCN(C(=O)C2CCCN(S(=O)(=O)c3cccc4nsnc34)C2)C1 (centres undefined) was read as DT40 TDP1 no CPT -28%, TDP1 block 0%, IL-1B inflam inh -12, HepG2 viability 2%, TDP1 cell CPT inconclusive and TGFb SMAD3 inh -13%.
`COc1ccc(-n2c(C)cc(C(=O)Cn3c(NCCO)nc4ccccc43)c2C)cc1` gave DT40 TDP1 no CPT 21µM*, TDP1 block 10%, IL-1B inflam inh 42, HepG2 viability -18%, TDP1 cell CPT inconclusive and TGFb SMAD3 inh -1%.
O=C(C1=C[C@@H](c2ccc(C(F)(F)F)cc2)C[C@@H](OCc2ccc(CO)cc2)O1)N1CCN(Cc2ccc3c(c2)OCO3)CC1 was read as DT40 TDP1 no CPT 21µM*, TDP1 block 0%, IL-1B inflam inh -70*, HepG2 viability -11%, TDP1 cell CPT 21µM* and TGFb SMAD3 inh inconclusive.
CN(Cc1ccccc1)CC(O)COc1ccc(CNCc2cccnc2)cc1 (centres undefined) was read as DT40 TDP1 no CPT inconclusive, TDP1 block 6%, IL-1B inflam inh -14, HepG2 viability -9%, TDP1 cell CPT 23µM* and TGFb SMAD3 inh 3%.
`O=C(N/N=C/c1ccc(Cl)cc1Cl)c1ccc2nc[nH]c2c1` gave DT40 TDP1 no CPT inconclusive, TDP1 block 0%, IL-1B inflam inh -19, HepG2 viability -25%, TDP1 cell CPT inconclusive and TGFb SMAD3 inh -26%.
For CC(=O)c1ccc(NC(=O)c2cc3c(=O)oc4ccc(C)cc4c3s2)cc1 the results were DT40 TDP1 no CPT -5%, TDP1 block 3%, HepG2 viability -3%, TDP1 cell CPT 8% and TGFb SMAD3 inh 1%.
O=C1NC(c2ccccc2)=C(c2nc3ccccc3s2)C(c2ccc(F)cc2)N1 (centres undefined) was read as DT40 TDP1 no CPT inconclusive, TDP1 block 7%, IL-1B inflam inh -75*, HepG2 viability -37%, TDP1 cell CPT inconclusive and TGFb SMAD3 inh inconclusive.
`COc1cccc(-c2ccc(NC(=O)C3CCCN(Cc4cc(C)[nH]n4)C3)cc2)c1` (centres undefined) gave DT40 TDP1 no CPT inconclusive, TDP1 block 4%[56.1 µM], IL-1B inflam inh -21, HepG2 viability -22%, TDP1 cell CPT inconclusive and TGFb SMAD3 inh 23%.
For O=S(=O)(NCC(c1ccco1)N1CCN(c2ccccc2)CC1)c1ccccc1 (centres undefined) the results were DT40 TDP1 no CPT inconclusive, TDP1 block 10%, HepG2 viability -26%, TDP1 cell CPT inconclusive and TGFb SMAD3 inh 0%.
For Cn1c(=O)c2c(nc(Cl)n2CC(=O)N2CCCCC2)n(C)c1=O the results were DT40 TDP1 no CPT -7%, TDP1 block 0%, IL-1B inflam inh 19, HepG2 viability 9%, TDP1 cell CPT 6% and TGFb SMAD3 inh 0%.
Screening Cc1cccc(NC(=O)Cn2cc(C(=O)C3CCCCC3)c3ccccc32)c1 returned DT40 TDP1 no CPT inconclusive, TDP1 block -1%, HepG2 viability -26%, TDP1 cell CPT inconclusive and TGFb SMAD3 inh inconclusive.
`CCOC(=O)c1c(C)oc2ncnc(Nc3ccc(OC)cc3OC)c12` gave DT40 TDP1 no CPT 5%, TDP1 block -1%, HepG2 viability -3%, TDP1 cell CPT 15% and TGFb SMAD3 inh 24%.
N#Cc1cccc(S(=O)(=O)N2CCN(S(=O)(=O)c3ccc4c(c3)OCCO4)CC2)c1 was read as DT40 TDP1 no CPT -1%, TDP1 block 0%, HepG2 viability 4%, TDP1 cell CPT 11% and TGFb SMAD3 inh -2%.
CCc1nnc2c(N3CCN(c4cccc(C(F)(F)F)c4)CC3)nc3ccccc3n12 was read as DT40 TDP1 no CPT 21µM*, TDP1 block 3%, HepG2 viability -16%, TDP1 cell CPT 21µM* and TGFb SMAD3 inh inconclusive.
`O=C(Nc1ccc(N2CCN(C(=O)c3ccco3)CC2)c(Cl)c1)c1c(F)c(F)c(F)c(F)c1F` gave DT40 TDP1 no CPT 18µM*, TDP1 block 7%, IL-1B inflam inh -90*, HepG2 viability -20%, TDP1 cell CPT 15µM* and TGFb SMAD3 inh inconclusive.

High-throughput results as filed in PubChem BioAssay.
